Screening results (PubChem)
Only a selection was taken, and hits are over-represented in it overall.
Methyltransferases: Primary Screen for Target Class Profiling of Small Molecule Inhibitors of Methyltransferases. purified enzyme, MTase-Glo SAH luminescence; stronger effect = lower value. calls only at 40 µM. 25,000 compounds, 3.9% hits. AID 1745853, 2022; call rule not given here
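Each enzyme was assayed with SAM and its substrate. SAH formation detected by MTase-Glo luminescence; single-point 40 uM screen[…].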
Calls only; i = inactive; + = active, no number; ! = repeats disagree.

SMILES	Methyltransferases
COc1ccc(N2C(=O)CSc3c(c4ccccc4n3C)C2C(=O)NCc2ccccc2)cc1OC (stereo not given)	i
C=CCn1c(=O)c2ccc(C(=O)NC(C)C)cc2n2c(=O)n(CC(=O)Nc3cccc(CC)c3)nc12	i
Cc1cccc(-c2n[nH]n3c2nc(=O)c2ccc(C(=O)NCc4ccccc4Cl)cc23)c1	i
CC1(C(=O)NC2CCCCCC2)Cn2c(ccc2-c2ccco2)C(=O)N1Cc1ccccn1 (stereo not given)	i
COc1ccc(C(=O)Cn2nc3n(C)c(=O)c4ccc(C(=O)NC5CCCCC5)cc4n3c2=O)cc1	i
Cc1ccc(N(C)C(=O)Cn2c(=O)oc3cc(S(=O)(=O)N4CCCCC4)ccc32)cc1	i
Cc1ccc(C)c(NS(=O)(=O)c2cc3c(cc2C)n(C)c(=O)n3C)c1	i
CC(C)=CCC[C@](C)(O[C@@H]1O[C@H](CO)[C@@H](O)[C@H](O)[C@H]1O)[C@H]1CC[C@]2(C)[C@@H]1[C@H](O)CC1[C@@]3(C)CC[C@H](O)C(C)(C)C3[C@@H](O[C@@H]3O[C@H](CO)[C@@H](O)[C@H](O)[C@H]3O[C@@H]3O[C@@H](C)[C@H](O)[C@@H](O)[C@H]3O)C[C@]12C (stereo not given in full)	i
CC1CCCN(c2nc3c(S(=O)(=O)c4ccccc4)nnn3c3ccc(Cl)cc23)C1 (stereo not given)	i
CC(C)NC(=O)c1ccc2c(=O)n(Cc3ccccc3)c3nnc(SCc4ccccc4)n3c2c1	i
CC1CCC(NC(=O)Cn2c(=O)oc3cc(S(=O)(=O)N4CC(C)CC(C)C4)ccc32)CC1 (stereo not given)	i
CC(C)NC(=O)c1ccc2c(=O)n(Cc3ccccc3)c3nn(CC(=O)NC4CCCCC4)c(=O)n3c2c1	i
O=C(NCc1cccc(Cl)c1)c1sc(=S)n2c1[nH]c(=O)c1cc3c(cc12)OCO3	+
COc1ccc2cc3n(c2c1)CC(C)(C(=O)NC1CCCC1)N(c1ccc(Cl)cc1)C3=O (stereo not given)	i
N#Cc1ccc(CN2CCC3(CC(c4cccc(C(F)(F)F)c4)=NO3)C2)cc1 (stereo not given)	i
COc1cc(C2Oc3c(OC)cc(CCCO)cc3C2CO)ccc1O[C@H]1O[C@H](C)[C@@H](O)[C@H](O)[C@@H]1O (stereo not given in full)	i
CCc1cccc(N2C(=O)c3cc(-c4ccco4)nn3CC2(C)C(=O)NC2CCCCCC2)c1 (stereo not given)	i
CC1(C)CC[C@]2(C(=O)O[C@@H]3O[C@H](CO)[C@@H](O)[C@H](O)[C@H]3O)CC[C@]3(C)C(=CCC4[C@@]5(C)C[C@@H](O)[C@H](O)[C@@](C)(CO)C5CC[C@]43C)C2C1 (stereo not given in full)	+
Cn1c(=O)c2ccc(C(=O)NC3CCCC3)cc2n2c(=O)n(CC(=O)c3ccc(Cl)cc3)nc12	i
CCOCCCNC(=O)CCc1nnc2n(Cc3ccc(Cl)cc3)c(=O)c3ccccc3n12	i
Cc1ccc(CNC(=O)CSc2nnc3n(Cc4ccc(F)cc4)c(=O)c4ccccc4n23)cc1	i
Cn1ccc2cc3c(cc21)CCN3C(=O)Nc1cccnc1	+
CCCn1c(=O)c2ccc(C(=O)NCC(C)C)cc2n2c(SCC(=O)Nc3ccc(C)c(C)c3)nnc12	i
COc1ccc(S(=O)(=O)NCc2nc(-c3ccc(OC)c(OC)c3)no2)cc1	i
CCOC(=O)c1cc2n(n1)CC(C)(C(=O)NC1CCCCC1)N(c1cc(C)cc(C)c1)C2=O (stereo not given)	i
SMILES	Methyltransferases
Cc1nc(C#Cc2ccnc(Cl)c2)c(C)n1-c1ccc(F)cc1	+
C=C(C(=O)O)C1CC2=C(C)CCCC2(C)C[C@@H]1O (stereo not given in full)	i
COc1ccccc1CCN1C(=O)c2cc3ccccc3n2CC1(C)C(=O)NCCC(C)C (stereo not given)	i
Cc1ccc(NS(=O)(=O)c2ccc3c(c2)[C@H]2C=CC[C@H]2[C@@H](c2ccccc2Cl)N3)cc1C	i
C[C@H](Oc1cc(-c2cnn(C3CCNCC3)c2)cnc1N)c1c(Cl)ccc(F)c1Cl	+
O=C(c1ccccc1)c1ccc2nc(NC(=O)c3csc(C4CCN(c5ncnc6ccsc56)CC4)n3)[nH]c2c1	+
Cc1c(Cl)cccc1NC(=O)N1CCn2cccc2C1C (stereo not given)	i
CN(C)CCCn1cc(C2=C(c3c[nH]c4ccccc34)C(=O)NC2=O)c2ccccc21	+
COc1ccccc1CNC(=O)C1(C)Cn2c(cc3ccccc32)C(=O)N1CCc1ccc(OC)c(OC)c1 (stereo not given)	i
C=CCn1c(=O)c2ccc(C(=O)NC(C)CC)cc2n2c(=O)n(CC(=O)NC(C)CC)nc12 (stereo not given)	i
O=C(NCc1ccc(Cl)cc1)c1ccc2c(=O)[nH]c3c(C(=O)NC4CCCC4)sc(=S)n3c2c1	+
CCOC(=O)C(Cc1c[nH]c2ccccc12)NC(=O)c1ccccc1Cl (stereo not given)	i
O=C(NCCc1ccccc1)Nc1cccn2ncnc12	i
CCn1c(=O)n(CC)c2cc(S(=O)(=O)Nc3ccc(Br)cc3)ccc21	i
NC(=O)c1cccc2[nH]c(-c3ccc([C@@H]4CCCN4)cc3F)nc12	+
CCOc1ccccc1CN1C(=O)c2cc3occc3n2CC1(C)C(=O)NC1CCCCCC1 (stereo not given)	i
